# Test results taken from PubChem BioAssay AID2284378 (EPA ToxCast).
# Records with an inconclusive call do not appear. The source made the active and inactive calls. How the source made its calls: active means hit-call score of the fitted dose curve at least 0.9, where 1 is the maximum; inconclusive means response in the unintended direction; inactive means score below 0.9.
# System: frog Retinoid X Receptor beta (RXRb), gene 394278
# Assay: ATG_frRXRb_EcoTox2: Attagene TRANS-FACTORIAL EcoTox-2 HepG2 Assay for frog Retinoid X Receptor beta (RXRb)
# Procedure: ATG_EcoTox2 is a cell-based, multiplexed assay created by modifying the existing Attagene TRANS-FACTORIAL system to include a panel of nuclear receptors from some or all the following species: human (Homo sapiens), african clawed frog (Xenopus laevis), rainbow trout (Oncorhynchus mykiss), japanese medaka (Oryzias latipes), and zebrafish (Danio rerio). The ECOTOX2-FACTORIAL format uses HepG2, a human liver cell line, with measurements taken at 24 hours after chemical dosing in a 24-well plate. ATG_frRXRb_EcoTox2 is one of 29 assay components calculated in the ATG_EcoTox2 assay. It is designed to make measurements of mRNA induction, a form of inducible reporter, as detected with fluorescence intensity signals by Reverse transcription polymerase chain reaction (RT-PCR) and Capillary electrophoresis technology.The assay endpoint ATG_frRXRb_EcoTox2 was analyzed in the positive analysis fitting direction relative to DMSO as the negative control and baseline of activity. Using a type of inducible reporter, measures of mRNA for gain-of-signal activity can be used to understand the reporter gene at the transcription factor-level as they relate to the gene RXRb. Furthermore, this assay endpoint can be referred to as a primary readout, because this assay has produced multiple assay endpoints where this one serves a reporter gene function. […]
# Human liver HepG2 cells are transiently transfected with multiple reporter transcription units (MRTUs) in 6-well plates using FuGene 6 reagent (Roche; 3 ml FuGene/1 mg DNA). […] A major difference between the CIS and TRANS system is that in CIS activities of endogenous TFs are measured, whereas the TRANS assay evaluates changes in activities of exogenous, chimeric NR-Gal4 proteins. […] The fragments were purified using Qiaquick PCR columns (Qiagen), analyzed on an ABI 3130xL genetic analyzer (Applied Biosystems) with peak positions identified by using a set of X-rhodamine (ROX)-labeled MapMarker1000 molecular weight standards (BioVentures). […]
row,Compound,AC50
1,O=C(O)C(F)(F)C(F)(F)C(F)(F)C(F)(F)C(F)(F)C(F)(F)C(F)(F)F,30 µM (active)
2,[Cl][Sn]([c]1ccccc1)([c]1ccccc1)[c]1ccccc1,0.0888 µM (active)
3,CCCCOCN(C(=O)CCl)c1c(CC)cccc1CC,38.5 µM (active)
